# Experimental data taken from PubChem BioAssay (EPA / NIEHS).
# Records with an inconclusive call do not appear. Activity calls are given as the source filed them. How the source made its calls, unless noted: active means hit-call score of the fitted dose curve at least 0.9, where 1 is the maximum; inconclusive means response in the unintended direction; inactive means score below 0.9.
# How the values were obtained:
# [1] = test system: Sodium/Iodide Symporter (NIS), SLC5A5 (gene 6528); assay: CPHEA_Stoker_NIS_Inhibition_RAIU: CPHEA's Radioactive Iodide Uptake (RAIU) Assay for Sodium/Iodide Symporter (NIS) Inhibition, Stoker and Laws Labs (AID 2283841)
# Procedure, shortened: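 Iodide uptake read as CPM of intracellular 125I (final 329 pM) after 2 h room-temperature exposure in HEPES-buffered HBSS, pH 7.4. Human NIS-expressing HEK293T cells; six concentrations 0.001–100 uM, 0.5% DMSO, normalised to DMSO wells.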
# [2] = CPHEA_Stoker_NIS_Cytotoxicity: Cytotoxicity Assessment for CPHEA's Radioactive Iodide Uptake (RAIU) Assay for Sodium/Iodide Symporter (NIS) Inhibition, Stoker and Laws Labs (AID 2283897);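 on AC50: active means loss of ATP signal versus DMSO meaning cytotoxicity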
# Procedure, shortened: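 CellTiter-Glo ATP luminescence gauged viability in HEK293T cells expressing human NIS after 2 h chemical exposure. Concentrations ran 0.001–100 uM in 0.5% DMSO; DMSO served as baseline for the loss-of-signal fit.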
# PGR (gene 5241) [3] = target: PGR (gene 5241) (UniProt P06401); assay: TOX21_PR_BLA_Followup_Antagonist_ratio: Tox21 HEK293 Progesterone Receptor (PR) Antagonism Beta-lactamase Follow-Up Assay, Ratio (AID 2283934)
# Procedure, shortened: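 PR-UAS-bla HEK293T cells in medium with 2% charcoal-stripped FBS were treated with compounds plus 1 nM (final) promegestone (R5020) for 16 hr at 37C. LiveBLAzer B/G FRET substrate was then added for 2 h at room temperature; signal is cleaved/uncleaved substrate ratio versus DMSO.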
# [4] = TOX21_PR_BLA_Followup_Agonist_viability: Viability Assessment in the Tox21 HEK293 Progesterone Receptor (PR) Agonism Beta-lactamase Follow-Up Assay (AID 2283935);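 further: signal loss means lower viability so actives are cytotoxic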
# Procedure, shortened: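 PR-UAS-bla HEK293T cells in 2% charcoal-stripped FBS medium, compound added after 6 hr plating, 16 hr at 37C/5% CO2. After bla FRET read, CellTiter-Glo added; luminescence read after 30 min at room temperature; signal loss marks cytotoxicity.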
# [5] = TOX21_PR_BLA_Followup_Antagonist_viability: Viability Assessment in the Tox21 HEK293 Progesterone Receptor (PR) Antagonism Beta-lactamase Follow-Up Assay (AID 2283936);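 further: hits lower the luminescence signal meaning cytotoxicity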
# Procedure, shortened: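 PR-UAS-bla HEK293T cells (3,000/well, 2% charcoal-stripped FBS) given compound plus R5020 agonist, 16 h at 37C. CellTiter-Glo added after bla read, 30 min at room temperature; luminescence loss indicates cytotoxicity.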
# [6] = TOX21_PR_LUC_Followup_Antagonist_viability: Viability Assessment in the Tox21 HEK293 Progesterone Receptor (PR) Antagonism Luciferase Follow-Up Assay (AID 2283940)
# Procedure, shortened: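 HEK293-PR-A-luc cells, precultured 5 days in assay medium with 10% charcoal-stripped FBS, were seeded at 3,000 cells/well, treated with compounds in DMSO for 16 h at 37C, and viability was read as cellular ATP by CellTiter-Glo luminescence.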
# PGR (gene 5241) [7] = target: PGR (gene 5241) (UniProt P06401); assay: TOX21_PR_LUC_Followup_Antagonist: Tox21 HEK293 Progesterone Receptor (PR) Antagonism Luciferase Follow-Up Assay (AID 2283938);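 further: curve fitted upward as signal gain over DMSO baseline despite antagonist label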
# Procedure, shortened: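 A follow-up to the PR bla screen using HEK293-PR-A-luc cells, multiplexed with cell viability to flag cytotoxicity. Reporter luminescence after 16 h compound exposure was analysed relative to DMSO.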
# PGR (gene 5241) [8] = target: PGR (gene 5241) (UniProt P06401); assay: TOX21_PR_BLA_Followup_Agonist_ratio: Tox21 HEK293 Progesterone Receptor (PR) Agonism Beta-lactamase Follow-Up Assay, Ratio (AID 2283933)
# Procedure, shortened: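 PR-UAS-bla HEK293T cells (GAL4-UAS beta-lactamase reporter) in medium with 2% charcoal-stripped FBS received compounds after 6 hr at 37C, then incubated 16 hr. LiveBLAzer FRET substrate added, 2 hr room temperature; cleaved/uncleaved (ch2/ch1) ratio fitted upward versus DMSO.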
# PGR (gene 5241) [9] = target: PGR (gene 5241) (UniProt P06401); assay: TOX21_PR_LUC_Followup_Agonist: Tox21 HEK293 Progesterone Receptor (PR) Agonism Luciferase Follow-Up Assay (AID 2283937; active means hit-call score of the fitted dose curve at least 0.9, where 1 is the maximum; inactive means score below 0.9)
# Procedure, shortened: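 HEK293-PR-A-luc cells, pre-cultured 5 days in medium with 10% charcoal-stripped FBS, were seeded at 3,000 cells/well, rested 5 h at 37C, then exposed to compounds 16 h at 37C; luciferase read by ONE-Glo luminescence after 30 min.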
# [10] = target: Thyroid hormone receptor alpha (Rattus norvegicus) + Thyroid hormone receptor beta (Rattus norvegicus) (UniProt P18113+P63059); assay: TOX21_TR_LUC_GH3_Agonist_Followup: Tox21 GH3 Thyroid Hormone Receptor Agonism Luciferase Follow-Up Assay (AID 2283939)
# Procedure, shortened: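 Rat GH3 cells (1,500/well) in serum-free assay medium, treated with 15-point series, 92 uM to 5 nM final, for 24 h at 37C. Luciferase via ONE-Glo luminescence; gain of signal fitted against DMSO, T3 positive control.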
# Sequence of PGR (gene 5241) (P06401 whole entry, looked up, the tested form may be a part): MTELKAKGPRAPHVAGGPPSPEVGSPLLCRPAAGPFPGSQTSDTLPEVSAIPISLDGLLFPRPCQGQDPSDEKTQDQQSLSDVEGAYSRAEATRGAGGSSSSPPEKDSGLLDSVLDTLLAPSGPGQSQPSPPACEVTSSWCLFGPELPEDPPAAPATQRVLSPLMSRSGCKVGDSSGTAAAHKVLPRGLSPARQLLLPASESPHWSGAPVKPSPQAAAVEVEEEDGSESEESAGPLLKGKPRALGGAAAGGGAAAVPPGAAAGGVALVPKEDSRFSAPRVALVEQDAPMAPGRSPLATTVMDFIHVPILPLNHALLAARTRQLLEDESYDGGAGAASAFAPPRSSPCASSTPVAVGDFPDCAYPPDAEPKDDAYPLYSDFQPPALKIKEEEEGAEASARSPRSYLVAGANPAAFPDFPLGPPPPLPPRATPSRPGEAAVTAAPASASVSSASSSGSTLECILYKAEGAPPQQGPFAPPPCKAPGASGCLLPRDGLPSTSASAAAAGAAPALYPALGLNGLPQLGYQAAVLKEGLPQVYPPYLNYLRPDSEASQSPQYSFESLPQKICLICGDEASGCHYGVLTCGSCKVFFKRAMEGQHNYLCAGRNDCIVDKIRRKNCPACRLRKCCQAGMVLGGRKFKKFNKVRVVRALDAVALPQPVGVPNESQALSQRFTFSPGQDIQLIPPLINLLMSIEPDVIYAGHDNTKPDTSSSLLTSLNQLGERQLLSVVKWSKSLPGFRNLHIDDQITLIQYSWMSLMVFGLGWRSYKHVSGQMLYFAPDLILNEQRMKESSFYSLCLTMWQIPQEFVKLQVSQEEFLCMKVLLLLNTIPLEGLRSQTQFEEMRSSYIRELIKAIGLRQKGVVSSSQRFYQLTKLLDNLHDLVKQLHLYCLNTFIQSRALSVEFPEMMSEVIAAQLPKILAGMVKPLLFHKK
# Sequence of Thyroid hormone receptor alpha (Rattus norvegicus) + Thyroid hormone receptor beta (Rattus norvegicus) (P63059 whole entry, looked up): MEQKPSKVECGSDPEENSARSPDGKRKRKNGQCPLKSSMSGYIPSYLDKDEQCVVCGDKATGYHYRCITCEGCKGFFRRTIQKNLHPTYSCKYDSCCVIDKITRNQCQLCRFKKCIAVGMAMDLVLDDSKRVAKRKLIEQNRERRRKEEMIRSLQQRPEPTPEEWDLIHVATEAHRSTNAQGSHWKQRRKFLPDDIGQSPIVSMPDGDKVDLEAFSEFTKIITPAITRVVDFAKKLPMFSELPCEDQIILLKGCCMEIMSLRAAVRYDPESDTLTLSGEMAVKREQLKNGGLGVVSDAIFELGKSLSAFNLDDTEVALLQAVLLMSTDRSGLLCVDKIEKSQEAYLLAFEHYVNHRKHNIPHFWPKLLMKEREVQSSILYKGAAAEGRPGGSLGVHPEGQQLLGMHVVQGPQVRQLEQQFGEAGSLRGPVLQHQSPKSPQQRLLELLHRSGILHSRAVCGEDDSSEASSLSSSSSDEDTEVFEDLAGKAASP
# Sequence of Thyroid hormone receptor alpha (Rattus norvegicus) + Thyroid hormone receptor beta (Rattus norvegicus) (P18113 whole entry, looked up): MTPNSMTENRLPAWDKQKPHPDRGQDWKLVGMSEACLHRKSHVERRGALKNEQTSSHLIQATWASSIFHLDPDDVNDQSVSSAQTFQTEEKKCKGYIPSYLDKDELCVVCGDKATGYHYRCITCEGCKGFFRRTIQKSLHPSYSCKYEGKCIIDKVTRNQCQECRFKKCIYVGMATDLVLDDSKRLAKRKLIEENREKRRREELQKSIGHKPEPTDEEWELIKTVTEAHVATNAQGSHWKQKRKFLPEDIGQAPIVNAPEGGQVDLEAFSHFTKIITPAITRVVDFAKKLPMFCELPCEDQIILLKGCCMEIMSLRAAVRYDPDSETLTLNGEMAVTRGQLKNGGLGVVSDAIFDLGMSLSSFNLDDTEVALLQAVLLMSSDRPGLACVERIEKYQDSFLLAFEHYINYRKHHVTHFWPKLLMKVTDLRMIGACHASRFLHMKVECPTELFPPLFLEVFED
compound,measurement,setting,value
Oc1ccc(Cl)cc1Cc1cc(Cl)ccc1O,AC50,[1],9.92 µM (active)
same,AC50,[2],50 µM (active)
c1ccc2c(c1)ccc1cc3c(ccc4ccccc43)cc12,outcome,[1],inactive
same,outcome,[2],inactive
C[C@]12C=CC(=O)C=C1CC[C@@H]1[C@@H]2[C@@H](O)C[C@@]2(C)[C@H]1CC[C@]2(O)C(=O)CO,outcome,PGR (gene 5241) [3],inactive
same,outcome,[4],inactive
same,outcome,[5],inactive
same,outcome,[6],inactive
Nc1ccc(-c2ccc(F)cc2)cc1,AC50,PGR (gene 5241) [3],24.6 µM (active)
same,outcome,[4],inactive
same,outcome,[5],inactive
same,outcome,PGR (gene 5241) [7],inactive
same,outcome,[6],inactive
C[C@]12CCC(=O)C=C1CC[C@@H]1[C@@H]2C(=O)C[C@@]2(C)[C@H]1CC[C@]2(O)C(=O)CO,outcome,PGR (gene 5241) [3],inactive
same,outcome,[4],inactive
same,outcome,[5],inactive
same,outcome,PGR (gene 5241) [7],inactive
CCCCCCCC[N+](C)(CCCCCCCC)CCCCCCCC,AC50,[1],10.4 µM (active)
same,AC50,[2],50 µM (active)
CC/C=C\C/C=C\C/C=C\CCCCCCCC(=O)O,outcome,[1],inactive
same,outcome,[2],inactive
O=c1cc(-c2ccccc2)oc2ccccc12,outcome,[1],inactive
same,outcome,[2],inactive
O=C(C=Cc1ccccc1)OCc1ccccc1,outcome,[1],inactive
same,outcome,[2],inactive
CC(C)(c1cc(Br)c(OCCO)c(Br)c1)c1cc(Br)c(OCCO)c(Br)c1,outcome,PGR (gene 5241) [8],inactive
same,AC50,PGR (gene 5241) [3],13.4 µM (active)
same,AC50,[4],32.2 µM (active)
same,AC50,[5],54 µM (active)
same,outcome,PGR (gene 5241) [9],inactive
same,AC50,PGR (gene 5241) [7],12.8 µM (active)
same,outcome,[6],inactive
C#CC1(O)CC[C@H]2[C@@H]3CCC4=CCCC[C@@H]4[C@H]3CC[C@@]21C (stereo partly drawn),outcome,PGR (gene 5241) [3],inactive
same,outcome,[4],inactive
same,outcome,[5],inactive
same,AC50,PGR (gene 5241) [7],23.9 µM (active)
same,outcome,[6],inactive
CO[Si](OC)(OC)c1ccccc1,outcome,[1],inactive
same,outcome,[2],inactive
CC(=O)[C@H]1[C@H](C#N)C[C@H]2[C@@H]3CC=C4C[C@@H](O)CC[C@]4(C)[C@H]3CC[C@@]21C,AC50,PGR (gene 5241) [3],19.2 µM (active)
same,outcome,[4],inactive
same,outcome,[5],inactive
same,outcome,PGR (gene 5241) [7],inactive
NC(CO)(CO)CO,outcome,[1],inactive
same,outcome,[2],inactive
same,AC50,[10],10.6 µM (active)
COc1ccc(C(Cl)=C(c2ccc(OC)cc2)c2ccc(OC)cc2)cc1,AC50,PGR (gene 5241) [3],8.27 µM (active)
same,outcome,[4],inactive
same,outcome,[5],inactive
same,AC50,PGR (gene 5241) [7],8.88 µM (active)
same,outcome,[6],inactive
CC(C)(C)c1ccc(OC(=O)c2ccccc2O)cc1,outcome,[1],inactive
same,outcome,[2],inactive
CCN(CCC#N)c1ccc(N=Nc2c(Cl)cc([N+](=O)[O-])cc2Cl)cc1,outcome,[1],inactive
same,outcome,[2],inactive
CCCCCCC(O)CO (stereo not drawn),outcome,[10],inactive
CCC(=O)Oc1ccc(/C(CC)=C(\CC)c2ccc(OC(=O)CC)cc2)cc1,AC50,PGR (gene 5241) [3],9.26 µM (active)
same,outcome,[4],inactive
same,outcome,[5],inactive
same,AC50,PGR (gene 5241) [7],16.5 µM (active)
same,outcome,[6],inactive
CN(C)c1ccc(C(=N)c2ccc(N(C)C)cc2)cc1,AC50,[1],19.8 µM (active)
same,outcome,[2],inactive
Cc1ccc(C(C)c2ccc(C)c(C)c2)cc1C,outcome,PGR (gene 5241) [3],inactive
same,outcome,[4],inactive
same,outcome,[5],inactive
same,outcome,PGR (gene 5241) [7],inactive
same,outcome,[6],inactive
CCOC(=O)c1ccccc1C(=C1C=C(Br)C(=O)C(Br)=C1)c1cc(Br)c(O)c(Br)c1,AC50,PGR (gene 5241) [3],24.5 µM (active)
same,outcome,[4],inactive
same,outcome,[5],inactive
same,AC50,PGR (gene 5241) [7],28.9 µM (active)
same,outcome,[6],inactive
CCCCCCCCCCOS(=O)(=O)O,AC50,[1],8.08 µM (active)
same,outcome,[2],inactive
C1CN(SSN2CCOCC2)CCO1,outcome,[2],inactive
CCOC(=O)Cc1cccc2ccccc12,outcome,[1],inactive
same,outcome,[2],inactive
